Five molecules from PubChem BioAssay (NCATS) can be followed below.

Test [1] concerns the target Lysosomal acid glucosylceramidase (Homo sapiens) (UniProt P04062). Put plainly: Glucocerebrosidase-p2 (AID 348; in the data active = potency below about 10 µM; also: potency is read from the fitted curve at half-maximal effect). The following applies: purified GBA, blue fluorogenic substrate, 40 min. A digest of the protocol: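 Compounds titrated from 0.6 nM upwards against 0.2 nM enzyme in pH 5.9 citric acid/KH2PO4, taurocholate, tween-20; blue fluorogenic substrate 80 uM, 40 min room temperature, stopped and read Ex 365/Em 440 for AC50.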

Test [2] is described as follows: AP1 Signaling Pathway (AID 357; active = well fitted curve in either direction with a large enough effect, not every such curve was filed as active;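 also: ME-180 reporter cells stimulated with EGF at its EC50 level; % is scaled to controls: 0 for no effect and ±100 for the full control effect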). To be noted: ME-180 AP-1-bla reporter, EGF-induced, beta-lactamase ratio, 5 h; at 7.69 µM (top of the series) unless noted. Summed up:
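In this screen, ME-180 cells in Opti-MEM with 0.5% dialyzed FBS received EC50 EGF and compound titrations for 5 h. AP-1 reporter beta-lactamase was detected via CCF4 ratio, giving AC50 for positive and negative modulators.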

Test [3] in a line: NFAT Signaling Pathway (AID 444; active = well fitted curve in either direction with a large enough effect, not every such curve was filed as active;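 also: carbachol stimulus at about its EC50 of 1 µM final; % is scaled to controls: 0 for no effect and ±100 for the full control effect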). The following applies: Jurkat NFAT-bla M1, carbachol, beta-lactamase ratio, 5 h; at 7.69 µM (top of the series) unless noted. A digest of the protocol:
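Jurkat cells carrying an NFAT-driven β-lactamase reporter and co-transfected muscarinic M1 receptor were treated with compound plus carbachol (1 uM final, an EC50 level) for 5 h at 37 °C. CCF4 loading followed for 1 h at RT; 460/530 nm ratio gave %activity.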

Test [4] in a line: Stat Signaling Pathway (AID 446; active = well fitted curve in either direction with a large enough effect, not every such curve was filed as active;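 also: ME-180 cervical cancer cells given 40 pM IL-6 alongside compound; SIE-controlled beta-lactamase reporter measured as 460/530 nm FRET emission ratio; % is scaled to controls: 0 for no effect and ±100 for the full control effect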). To be noted: ME-180 SIE beta-lactamase reporter, IL-6 stimulated, 5 h; at 7.69 µM (top of the series) unless noted. A digest of the protocol:
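ME-180 cells carrying a SIE-driven beta-lactamase reporter are stimulated with 40 pM IL-6 for 5 h at 37C in the presence of compound. The 460/530 nm FRET substrate ratio is read after 2.5 h at RT. Data are normalised to 300 pM IL-6 and to 125 nM JAK inhibitor controls.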

Test [5] concerns the target Glucocorticoid receptor (Homo sapiens) (UniProt P04150). Description: GR-GFP Redistribution (AID 450;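 active = compounds whose dose series gives a full or clear partial fitted curve of increased nuclear translocation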; also: potency is read from the fitted curve at half-maximal effect). To be noted: U2OS GR-GFP nuclear translocation, laser cytometry, 2 h.
The target is the same in test [6]. Put plainly: GR-EFC Redistribution (AID 451; calls by dose curve; also: potency is read from the fitted curve at half-maximal effect). To be noted: CHO-K1 GR-EFC translocation, beta-gal luminescence, 2 h. Summed up: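 CHO-K1 cells stably expressing nuclear-localized β-gal enzyme acceptor and GR fused C-terminally to the enzyme donor fragment; ligand-driven nuclear translocation restores β-gal by complementation. Compounds titrated up to 46 uM final, 2 h at 37 °C; luminescence read.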

The target of test [7] is Mitogen-activated protein kinase 10 (Mus musculus) (UniProt Q61831). Description: JNK3 AlphaScreen Assay (AID 530; active = well fitted curve in either direction with a large enough effect, not every such curve was filed as active;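 also: kinase came from lysate of stimulated human HepG2 cells; signal reports phosphorylation of biotinylated GST-cJun 1-79 at Ser73 with 10 µM ATP; % is scaled to controls: 0 for no effect and ±100 for the full control effect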). The following applies: JNK3 lysate, c-Jun phosphorylation; series mostly up to 57.1 µM. A digest of the protocol: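 Inhibitors reduce antibody binding to phosphorylated biotin-cJun, lowering AlphaScreen luminescence. Lysates from HepG2 cells pre-activated by IL-1beta plus TNF-alpha supplied JNK3; compounds were titrated.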
Background: In Alpha technology, singlet oxygen from a donor bead excites a nearby acceptor bead.

For test [8], the target named is 3',5'-cyclic-AMP phosphodiesterase 4B (Homo sapiens) (UniProt Q07343). Description: qHTS Assay for Inhibitors of PDE-IV (AID 607; active = well fitted activation curve with a large enough effect in the main read-out, with a control signal flat, not every such curve was filed as active; also: % of control where 0% means no effect). To be noted: HEK293 ACTOne CNG channel cells, membrane potential fluorescence; series mostly up to 22.9 µM. A digest of the protocol:
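HEK293 ACTOne cells with CNG channel (1000/well), endogenous PDE4; membrane potential dye, compounds up to 22.9 uM final. Fluorescence Ex 535/Em 590; RO 20-1724 (100 uM final) as reference.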
In general terms: qHTS replaces the single test concentration by a dilution series.

Test [9] has as its target Dual specificity protein kinase CLK4 (Homo sapiens) (UniProt Q9HAZ1). Put plainly: qHTS Assay for Inhibitors of CDC-like Kinase 4 (Kinase-Glo Assay) (AID 1770). Also: nearly all actives have a fitted effect of over 65% in size. Also: potency is read from the fitted curve at half-maximal effect. The following applies: recombinant Clk4, Kinase-Glo ATP depletion luminescence; series mostly up to 66.7 µM. Summed up:
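25 nM Clk4 with 100 uM RS repeat peptide and 1 uM ATP (final) in Tris pH7.5, 10 mM MgCl2, 4.5 h at room temperature. Remaining ATP measured by Kinase-Glo luciferase luminescence.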

Test [10] has the same target. Put plainly: qHTS Assay for Inhibitors of CDC-like Kinase 4 (ADP-FP Assay) (AID 1795). Also: nearly all actives have a fitted effect of over 60% in size. Also: potency is read from the fitted curve at half-maximal effect. The following applies: Transcreener ADP fluorescence polarization; series mostly up to 50 µM. A digest of the protocol:
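Recombinant Clk4 (6.25 nM) phosphorylated 100 uM RS repeat peptide with 1 uM ATP in 25 mM Tris pH 7.5, 10 mM MgCl2, 0.5 mM EGTA, 2.5 mM DTT, 0.01% Triton X-100 for 1 h. ADP was detected by Transcreener ADP2 competitive fluorescence polarization after 30 min at room temperature.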

The target of test [11] is Ubiquitin carboxyl-terminal hydrolase 1 (Homo sapiens) (UniProt O94782). Description: Inhibitors of USP1/UAF1: Pilot qHTS (AID 504865). Also: nearly all actives have a fitted effect of over 35% in size. Also: potency is read from the fitted curve at half-maximal effect. The following applies: purified USP1/UAF1, Ub-rhodamine cleavage fluorescence; series mostly up to 54.9 µM. A digest of the protocol:
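USP1/UAF1 complex at 1 nM preincubated 15 min at room temperature with compound, then Ub-Rho substrate added at 150 nM final. Fluorescence (480/540 nm) read kinetically in 50 mM HEPES pH 7.8, 0.5 mM EDTA, 1 mM TCEP, 0.1 mg/ml BSA, 0.01% Tween-20.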

Test [12] in a line: Primary qHTS for small molecule stabilizers of the endoplasmic reticulum resident proteome: Secreted ER Calcium Modulated Protein (SERCaMP) assay (AID 1508630). Also: % is scaled to controls: 0 for no effect and ±100 for the full control effect. The following applies: SH-SY5Y GLuc-SERCaMP (Gaussia luciferase released on ER calcium loss) secretion, thapsigargin, luminescence; series mostly up to 38.4 µM. A digest of the protocol:
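GLuc-SERCaMP-expressing SH-SY5Y cells, pretreated 16 h with compound, are challenged with thapsigargin to empty ER calcium stores; after 4 h, coelenterazine is added directly to the medium and luminescence is imaged.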

Test [13] has as its target Cytochrome P450 1A2 (Homo sapiens) (UniProt P05177). Put plainly: p450-cyp1a2 (AID 410; calls by dose curve; also: potency is read from the fitted curve at half-maximal effect;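 as to activity change, negative = inhibition: -100% = full effect of reference inhibitor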). To be noted: recombinant CYP1A2, luciferin-ME demethylation, luminescence; series mostly up to 57 µM. Summed up:
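Luminescent readout of luciferin formed from Luciferin-ME by human CYP1A2; data normalized against complete inhibition by 57 uM furafylline. Enzyme 20nM, substrate 100uM at Km, 100mM KPO4 buffer, 60 min reaction at room temperature.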

In test [14] the target is Cytochrome P450 3A4 (Homo sapiens) (UniProt P08684). Description: qHTS Assay for Activators of Cytochrome P450 3A4 (AID 885). Also: nearly all actives have a fitted effect of over 65% in size. To be noted: recombinant CYP3A4, Luciferin-PPXE luminescence, 60 min; series mostly up to 57.1 µM. Summed up:
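Human CYP3A4 (20 nM) with Luciferin-PPXE at 25 uM (its KM) in 200 mM KPO4; 10 min compound preincubation, then NADPH regeneration and 60 min reaction at RT. Luciferin read by luminescence; normalized to 57 uM ketoconazole full inhibition.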

Test [15] deals with Cytochrome P450 2C19 (Homo sapiens) (UniProt P33261). Put plainly: qHTS Assay for Inhibitors and Substrates of Cytochrome P450 2C19 (AID 899). Also: potency is read from the fitted curve at half-maximal effect; nearly all actives have a fitted effect of over 60% in size. The following applies: recombinant CYP2C19, luciferin-H EGE luminescence; series mostly up to 57.1 µM. A digest of the protocol:
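NADPH-dependent conversion of Luciferin-H EGE (10uM, at KM) by 5nM enzyme in 50mM KPO4, 60 min at 37C following 10 min compound preincubation. Stopped with luciferin detection buffer; luminescence read after 20 min.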

Test [16] in a line: qHTS Assay for Identification of Small Molecule Agonists for Hypoxia Response Element Signaling Pathway (AID 914; active = well fitted activation curve with a large enough effect in the signal ratio, with a control signal flat, not every such curve was filed as active; the % refers to the signal ratio; also: potency is read from the fitted curve at half-maximal effect). To be noted: ME-180 (cervical carcinoma) HRE-bla reporter, beta-lactamase ratio, CoCl2, 17 h; activation: active compounds read high. A digest of the protocol:
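Reporter activity (beta-lactamase, CCF4 460nm/530nm ratio) in HRE-bla ME-180 cells is recorded after 17 h compound exposure with EC50 CoCl2 at 37 degrees Celsius. AC50 values come from titration data.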

For test [17], the target named is Cytochrome P450 3A4 (Homo sapiens) (UniProt P08684). Description: qHTS Assay for Inhibitors and Substrates of Cytochrome P450 3A4 (AID 884). Also: potency is read from the fitted curve at half-maximal effect; nearly all actives have a fitted effect of over 50% in size. The following applies: recombinant CYP3A4, Luciferin-PPXE luminescence; series mostly up to 57.1 µM. A digest of the protocol: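 20 nM human CYP3A4 with 25 uM Luciferin-PPXE (at KM) in 200 mM KPO4, preincubated 10 min with compound; NADPH regeneration started a 60 min RT reaction. Luciferin detected by luminescence, normalized to 57 uM ketoconazole as full inhibition.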

Test [18] has as its target Dual specificity protein kinase CLK4 (Homo sapiens) (UniProt Q9HAZ1). Description: qHTS Assay for Inhibitors of CDC-like Kinase 4 (ADP-Glo Assay) (AID 1771). Also: % is scaled to controls: 0 for no effect and ±100 for the full control effect; nearly all actives have a fitted effect of over 70% in size. The following applies: recombinant CLK4, ADP-Glo luminescence; series mostly up to 80 µM. A digest of the protocol:
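Luminescence from ADP-Glo reports ADP produced by 25 nM Clk4 acting on 100 uM RS repeat peptide with 1 uM ATP over 1 hr at room temperature; residual ATP is depleted before ADP is converted to ATP for detection.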

Unmarked numbers belong to inactive results. Results filed as inconclusive are left out. Active and inactive are the calls of the source. Unless noted, calls follow the shape of the dose curve; as a rule, active = well fitted curve in the direction sought with a large enough effect; inconclusive = small, poorly fitted or top-dose-only effect, or another doubt; inactive = no such curve, though single readings can be large; an effect the other way counts as inactive or inconclusive. A value given as a limit tells only on which side of the number the result lay.

Lysosomal acid glucosylceramidase (Homo sapiens), sequence (P04062 whole entry, looked up): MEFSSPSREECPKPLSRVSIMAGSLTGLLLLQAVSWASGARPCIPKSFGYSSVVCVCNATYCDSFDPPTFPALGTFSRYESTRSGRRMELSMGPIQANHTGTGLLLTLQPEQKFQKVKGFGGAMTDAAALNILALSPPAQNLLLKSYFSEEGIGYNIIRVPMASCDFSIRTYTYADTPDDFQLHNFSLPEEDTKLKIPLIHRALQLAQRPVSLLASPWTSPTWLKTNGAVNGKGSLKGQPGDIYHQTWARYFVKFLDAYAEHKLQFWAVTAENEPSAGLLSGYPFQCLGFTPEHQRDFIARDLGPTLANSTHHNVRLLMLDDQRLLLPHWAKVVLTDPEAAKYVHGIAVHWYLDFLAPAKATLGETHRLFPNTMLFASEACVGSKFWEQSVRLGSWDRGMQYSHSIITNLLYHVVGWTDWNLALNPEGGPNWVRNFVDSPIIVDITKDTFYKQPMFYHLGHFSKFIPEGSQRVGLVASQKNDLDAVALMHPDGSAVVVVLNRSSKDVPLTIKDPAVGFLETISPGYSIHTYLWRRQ
3',5'-cyclic-AMP phosphodiesterase 4B (Homo sapiens), sequence (Q07343 whole entry, looked up): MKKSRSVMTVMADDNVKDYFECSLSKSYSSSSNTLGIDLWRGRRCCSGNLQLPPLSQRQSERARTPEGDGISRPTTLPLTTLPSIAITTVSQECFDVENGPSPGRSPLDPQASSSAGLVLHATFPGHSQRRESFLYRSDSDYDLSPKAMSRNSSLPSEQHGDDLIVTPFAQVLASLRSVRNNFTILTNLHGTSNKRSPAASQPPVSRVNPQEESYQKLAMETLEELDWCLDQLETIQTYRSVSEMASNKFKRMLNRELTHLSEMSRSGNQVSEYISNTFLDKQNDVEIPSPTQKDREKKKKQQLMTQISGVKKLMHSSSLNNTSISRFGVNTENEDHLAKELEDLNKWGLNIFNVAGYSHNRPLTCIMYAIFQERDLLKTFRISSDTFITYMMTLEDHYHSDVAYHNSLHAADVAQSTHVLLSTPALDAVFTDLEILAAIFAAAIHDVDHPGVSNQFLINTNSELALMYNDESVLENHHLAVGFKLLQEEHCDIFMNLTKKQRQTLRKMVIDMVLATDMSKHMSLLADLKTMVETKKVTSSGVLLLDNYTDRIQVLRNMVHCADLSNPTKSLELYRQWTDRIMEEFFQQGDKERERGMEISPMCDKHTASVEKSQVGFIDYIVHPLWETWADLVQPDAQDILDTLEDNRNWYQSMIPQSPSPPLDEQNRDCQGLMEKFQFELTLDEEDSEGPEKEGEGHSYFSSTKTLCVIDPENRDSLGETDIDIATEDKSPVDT
Dual specificity protein kinase CLK4 (Homo sapiens), sequence (Q9HAZ1 whole entry, looked up): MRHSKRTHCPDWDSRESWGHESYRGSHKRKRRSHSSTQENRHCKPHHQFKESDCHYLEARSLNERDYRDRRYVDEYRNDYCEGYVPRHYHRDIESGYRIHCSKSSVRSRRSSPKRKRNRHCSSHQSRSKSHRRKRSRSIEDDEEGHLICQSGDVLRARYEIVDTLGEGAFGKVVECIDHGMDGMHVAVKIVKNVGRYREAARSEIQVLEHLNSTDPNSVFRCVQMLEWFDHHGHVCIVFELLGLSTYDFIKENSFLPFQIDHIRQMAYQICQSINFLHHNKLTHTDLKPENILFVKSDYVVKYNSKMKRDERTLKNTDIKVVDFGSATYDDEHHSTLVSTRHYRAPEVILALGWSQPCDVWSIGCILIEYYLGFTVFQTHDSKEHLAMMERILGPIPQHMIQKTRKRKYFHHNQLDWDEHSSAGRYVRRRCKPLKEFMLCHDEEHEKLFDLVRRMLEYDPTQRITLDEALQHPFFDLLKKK
Glucocorticoid receptor (Homo sapiens), sequence (P04150 whole entry, looked up, the tested form may be a part): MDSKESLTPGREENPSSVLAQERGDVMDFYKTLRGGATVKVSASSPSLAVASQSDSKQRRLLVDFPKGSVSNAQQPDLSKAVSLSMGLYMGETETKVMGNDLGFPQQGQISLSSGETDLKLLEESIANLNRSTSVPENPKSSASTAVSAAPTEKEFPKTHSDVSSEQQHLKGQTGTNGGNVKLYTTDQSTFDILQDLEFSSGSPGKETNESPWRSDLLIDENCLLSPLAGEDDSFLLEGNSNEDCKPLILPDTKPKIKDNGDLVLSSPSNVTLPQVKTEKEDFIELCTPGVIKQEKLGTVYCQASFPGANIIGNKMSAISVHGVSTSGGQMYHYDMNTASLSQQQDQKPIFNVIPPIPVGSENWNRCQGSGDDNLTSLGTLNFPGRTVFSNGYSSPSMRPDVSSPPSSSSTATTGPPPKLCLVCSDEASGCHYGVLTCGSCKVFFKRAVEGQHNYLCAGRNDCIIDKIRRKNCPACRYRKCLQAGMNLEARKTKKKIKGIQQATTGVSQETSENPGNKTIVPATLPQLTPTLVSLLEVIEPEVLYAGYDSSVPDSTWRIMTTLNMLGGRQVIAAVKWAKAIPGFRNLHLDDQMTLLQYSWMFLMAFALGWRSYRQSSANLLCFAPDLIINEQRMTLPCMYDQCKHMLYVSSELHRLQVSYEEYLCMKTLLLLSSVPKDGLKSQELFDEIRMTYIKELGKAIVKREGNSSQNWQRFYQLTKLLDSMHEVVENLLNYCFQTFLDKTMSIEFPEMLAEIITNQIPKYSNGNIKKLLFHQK
Ubiquitin carboxyl-terminal hydrolase 1 (Homo sapiens), sequence (O94782 whole entry, looked up): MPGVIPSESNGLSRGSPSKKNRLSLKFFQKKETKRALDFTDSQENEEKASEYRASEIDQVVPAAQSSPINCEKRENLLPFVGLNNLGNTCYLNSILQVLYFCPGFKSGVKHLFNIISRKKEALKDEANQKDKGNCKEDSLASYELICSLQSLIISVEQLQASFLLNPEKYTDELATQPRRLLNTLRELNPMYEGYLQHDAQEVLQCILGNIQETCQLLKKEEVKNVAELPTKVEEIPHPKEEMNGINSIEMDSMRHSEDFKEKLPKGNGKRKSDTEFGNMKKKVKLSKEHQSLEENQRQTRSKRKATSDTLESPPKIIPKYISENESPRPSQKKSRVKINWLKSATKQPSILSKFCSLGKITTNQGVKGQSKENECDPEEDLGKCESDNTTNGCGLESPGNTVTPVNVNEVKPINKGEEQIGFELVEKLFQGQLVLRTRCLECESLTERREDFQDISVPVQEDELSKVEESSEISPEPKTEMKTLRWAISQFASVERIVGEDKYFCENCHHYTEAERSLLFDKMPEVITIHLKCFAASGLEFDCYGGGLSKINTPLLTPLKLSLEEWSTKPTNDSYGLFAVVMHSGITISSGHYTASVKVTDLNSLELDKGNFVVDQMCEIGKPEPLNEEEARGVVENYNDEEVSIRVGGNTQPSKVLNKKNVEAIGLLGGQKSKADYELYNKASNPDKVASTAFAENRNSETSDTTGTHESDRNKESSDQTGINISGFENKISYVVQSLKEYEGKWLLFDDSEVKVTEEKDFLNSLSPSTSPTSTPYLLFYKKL
Cytochrome P450 3A4 (Homo sapiens), sequence (P08684 whole entry, looked up): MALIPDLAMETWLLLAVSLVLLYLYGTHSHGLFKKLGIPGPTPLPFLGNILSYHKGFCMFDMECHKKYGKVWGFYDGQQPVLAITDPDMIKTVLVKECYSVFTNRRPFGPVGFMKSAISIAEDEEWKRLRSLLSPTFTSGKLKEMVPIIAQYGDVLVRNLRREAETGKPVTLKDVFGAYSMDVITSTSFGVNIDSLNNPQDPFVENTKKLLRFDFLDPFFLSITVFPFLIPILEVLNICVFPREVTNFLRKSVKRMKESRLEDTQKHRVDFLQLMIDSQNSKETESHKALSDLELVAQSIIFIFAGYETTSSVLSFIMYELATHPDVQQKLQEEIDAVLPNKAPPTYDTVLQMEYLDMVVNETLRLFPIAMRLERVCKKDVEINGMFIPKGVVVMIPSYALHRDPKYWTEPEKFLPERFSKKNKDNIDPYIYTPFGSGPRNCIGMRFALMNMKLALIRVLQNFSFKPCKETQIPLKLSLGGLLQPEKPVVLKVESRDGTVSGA
Cytochrome P450 1A2 (Homo sapiens), sequence (P05177 whole entry, looked up): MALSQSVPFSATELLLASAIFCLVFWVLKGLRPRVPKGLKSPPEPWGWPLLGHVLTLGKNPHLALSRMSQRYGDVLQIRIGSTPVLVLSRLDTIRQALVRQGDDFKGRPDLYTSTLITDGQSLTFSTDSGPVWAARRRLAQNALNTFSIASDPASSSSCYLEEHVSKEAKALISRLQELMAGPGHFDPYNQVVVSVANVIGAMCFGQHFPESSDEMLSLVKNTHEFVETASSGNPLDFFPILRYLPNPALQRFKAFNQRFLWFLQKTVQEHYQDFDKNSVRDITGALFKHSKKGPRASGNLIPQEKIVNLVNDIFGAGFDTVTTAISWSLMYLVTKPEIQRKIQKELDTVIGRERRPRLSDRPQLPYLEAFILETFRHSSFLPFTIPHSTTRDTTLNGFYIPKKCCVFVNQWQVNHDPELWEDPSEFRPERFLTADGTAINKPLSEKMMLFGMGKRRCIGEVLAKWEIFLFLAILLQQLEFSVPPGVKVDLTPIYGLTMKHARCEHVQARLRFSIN
Cytochrome P450 2C19 (Homo sapiens), sequence (P33261 whole entry, looked up): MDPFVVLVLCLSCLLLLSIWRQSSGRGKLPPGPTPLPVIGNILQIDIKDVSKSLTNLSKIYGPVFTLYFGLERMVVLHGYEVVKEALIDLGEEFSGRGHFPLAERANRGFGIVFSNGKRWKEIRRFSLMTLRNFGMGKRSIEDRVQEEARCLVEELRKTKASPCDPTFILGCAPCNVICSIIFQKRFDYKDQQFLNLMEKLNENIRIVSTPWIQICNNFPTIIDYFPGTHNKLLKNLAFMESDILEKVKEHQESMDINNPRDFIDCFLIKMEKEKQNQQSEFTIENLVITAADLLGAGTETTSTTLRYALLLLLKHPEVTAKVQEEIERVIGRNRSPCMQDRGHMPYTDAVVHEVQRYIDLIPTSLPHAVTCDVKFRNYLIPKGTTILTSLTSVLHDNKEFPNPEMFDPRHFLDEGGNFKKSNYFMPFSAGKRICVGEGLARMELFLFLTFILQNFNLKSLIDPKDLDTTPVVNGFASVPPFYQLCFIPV

For the molecule `c1cn(-c2cc(-c3ccc4c(c3)OCO4)ncn2)cn1`, the Potency in test [1] was over 11.4 µM; in test [5], over 46 µM; in [6], over 46 µM; in test [9] it was 3.16 µM (active); in test [10], 2 µM (active); in test [11] it was 17.8 µM (active). For the same molecule, the activity change, negative = inhibition is 13.6% in [2] and 13.4% in test [3]. In addition, in test [4], the activity, negative = inhibition is 6.1%. The Potency result in test [7] and in test [8] was “inactive” in each case. The result in test [12] was inactive.

Take `O=c1c(-c2cccs2)nc2cnc(N3CCNCC3)nc2n1Cc1cccs1`: the Potency in test [1] is over 11.4 µM; in test [13], 3.98 µM (active); in test [5], over 9.22 µM; in [6] it was over 46 µM; in [11], 28.2 µM (active). In addition, the Potency result in test [7], in [8], in [14], in test [9] and in [10] was “inactive” each time. Also, the outcome in [12] was inactive.

Take `Cc1cnc(CNc2ncncc2-c2ccccc2C)cn1`: the Potency is over 11.4 µM in [1]; 25.1 µM (active) in [13]; over 46 µM in test [5]; over 46 µM in test [6]; 7.94 µM (active) in [15]. For the same molecule, the activity change, negative = inhibition in test [2] was 3.21%; in test [3] it was -3.77%. Moreover, in test [4], the activity, negative = inhibition is -10.5%. Further, the Potency entry in test [7], in test [8], in [14], in test [9] and in test [11] was “inactive” throughout. Moreover, the outcome in test [12] was inactive.

Consider `CCNc1ncc2nc(-c3ccc(Cl)cc3)c(=O)n(Cc3cccc(OC)c3)c2n1`, for which the Potency in [1] is over 11.4 µM; in [5], over 9.22 µM; in [6] it was over 46 µM; in test [16], 0.316 µM (active). In addition, the Potency result in test [13], in test [7], in test [8], in test [9], in test [10] and in test [11] was “inactive” each time. Moreover, the outcome in test [12] was inactive.

Take `NC(=O)c1ccccc1-c1nc(-n2ccnc2)c2ccccc2n1`: the Potency in [1] is over 11.4 µM; in [13] it was 2.51 µM (active); in test [6], over 46 µM; in test [17], 3.98 µM (active). Besides, the activity change, negative = inhibition in test [2] is 11.1%; in test [3] it was -3.23%. Further, the activity, negative = inhibition in test [4] was -1.41%. Besides, the Potency entry in [7], in test [8], in test [14], in [18], in test [10] and in test [11] was “inactive” in each case. Besides, the outcome in test [12] was inactive.
